# This is a sample that favours compounds with a hit; in the whole collection about 6.9% have one here.
# L3MBTL1 inh = L3MBTL1 (human) inhibition. Potency, µM (highest dose often 57.1 µM), usual class: inhibitors. hit rate 0.66% among 230,000. AlphaScreen L3MBTL1–H3K9me1 peptide binding; also: nearly all actives have a fitted effect of over 60% in size
#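 Displacement of a biotinylated histone H3(1-15) peptide monomethylated at Lys9 (75 nM) from L3MBTL1 (50 nM) was measured by AlphaScreen after a 30 min room-temperature compound incubation; cefsulodin titration served as intraplate control.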
# VDR inhibitor = blocks the human vitamin D receptor. P11473. VDR-SRC2-3 peptide fluorescence polarization, 2 h. Potency, µM, hits mostly inhibitors. hit rate 0.93% among 400,000. AID 504847
#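 FP read-out; VDR + SRC2-3 coactivator peptide; 23 nl compound by pintool; 2 h RT incubation; reagents held at 4 deg C, protected from light.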
# PLK1 PBD inh = blocks phosphopeptide binding to human PLK1 polo-box domain | P53350 | Plk1 PBD binding of FITC phosphopeptide, fluorescence polarization | Potency, µM, hits mostly inhibitors | hit rate 2.8% among 360,000 | AID 720504; also: series mostly up to about 57 µM; nearly all actives have a fitted effect of over 65% in size
# Target sequence (P53350 whole entry, looked up, the tested form may be a part): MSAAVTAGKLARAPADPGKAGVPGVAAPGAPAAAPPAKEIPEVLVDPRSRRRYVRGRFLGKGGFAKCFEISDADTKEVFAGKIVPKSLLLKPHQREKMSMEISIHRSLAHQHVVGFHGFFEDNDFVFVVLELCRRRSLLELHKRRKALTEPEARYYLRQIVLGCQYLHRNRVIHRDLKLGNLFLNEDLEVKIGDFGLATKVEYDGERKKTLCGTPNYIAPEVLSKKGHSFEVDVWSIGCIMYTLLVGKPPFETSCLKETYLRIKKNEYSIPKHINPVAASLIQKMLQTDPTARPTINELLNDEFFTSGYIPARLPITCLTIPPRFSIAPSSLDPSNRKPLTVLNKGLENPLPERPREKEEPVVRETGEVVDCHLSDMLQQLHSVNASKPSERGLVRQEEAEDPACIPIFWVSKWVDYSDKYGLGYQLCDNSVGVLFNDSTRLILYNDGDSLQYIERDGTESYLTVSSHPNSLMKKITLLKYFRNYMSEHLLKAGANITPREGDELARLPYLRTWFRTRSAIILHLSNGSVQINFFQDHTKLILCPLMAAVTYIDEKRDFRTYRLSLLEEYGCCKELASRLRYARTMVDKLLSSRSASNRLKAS
# JMJD2A Tudor = inhibitors of human JMJD2A Tudor domain. hit rate 4.4% among 390,000. Potency, µM (doses to about 114 µM), actives largely listed as inhibitors. AID 504339. AlphaScreen JMJD2A-Tudor / H3K4me3 peptide binding. O75164; also: nearly all actives have a fitted effect of over 50% in size
# HP1b chromo inh = HP1-beta chromodomain-methylated histone interaction inhibition | P83916 | AlphaScreen HP1-beta / biotin-H3K9me3 peptide binding | AID 540317 | Potency, µM (top dose mostly 114 µM), hits mostly inhibitors | hit rate 0.56% among 390,000; also: nearly all actives have a fitted effect of over 70% in size
#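 AlphaScreen: HP1-beta (50 nM) preformed 30 min with biotin-H3(1-18)K9me3 peptide (50 nM) in PBS pH 7.4, 0.01% Tween-20. Compound added for 30 min at RT, then streptavidin donor/nickel chelate acceptor beads (10 ug/mL) for 30 min.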
# BAZ2B block = BAZ2B (human) inhibition. Q9UIF8. Potency, µM (top dose mostly 114 µM), usual class: inhibitors. AlphaScreen BAZ2B-H3K14Ac peptide displacement. hit rate 4.4% among 360,000; also: nearly all actives have a fitted effect of over 60% in size
#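 Protein-peptide AlphaScreen: BAZ2B 50 nM, b-H3K14Ac 50 nM, 1x PBS pH 7.4 + 0.01% Tween-20. Preincubation 30 min RT; cpd 30 min RT (top 110 uM); beads 20 min RT, light-protected.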
# A number is an active result; – = inactive; ? = inconclusive; · = no result given. Calls follow the shape of the dose curve; as a rule, active = well fitted curve in the direction sought with a large enough effect; inconclusive = small, poorly fitted or top-dose-only effect, or another doubt; inactive = no such curve, though single readings can be large; an effect the other way counts as inactive or inconclusive.
SMILES,L3MBTL1 inh,VDR inhibitor,PLK1 PBD inh,JMJD2A Tudor,HP1b chromo inh,BAZ2B block
CCOC(=O)c1ccccc1NC(=O)c1ccc2nccnc2c1,?,–,–,50.1µM,–,·
COc1ccc(S(=O)(=O)N2CCCC(C(=O)NCc3ccccc3)C2)cc1 (stereo not drawn),·,–,–,–,–,–
Cc1ccc(C(=O)N2CCc3cc(CNS(=O)(=O)c4cccs4)ccc32)cc1,·,–,·,–,–,–
COc1ccc(OC)c(CNC(=O)C2CCN(c3nc4ccccc4nc3C(F)(F)F)CC2)c1,·,–,·,–,–,–
CCCN1C(=O)c2oc3cc(C)cc(C)c3c(=O)c2C1c1ccc(F)cc1 (stereo not drawn),·,–,·,–,–,–
CCn1nc(C)cc1C(=O)Sc1cccc(Cl)c1,·,?,18.9µM,–,–,–
O=C(CN(Cc1ccc2c(c1)OCO2)C(=O)CNS(=O)(=O)c1ccccc1)NCC1CCCO1 (stereo not drawn),–,–,–,–,–,–
COc1ccc(/C=N/N2CCN(C3c4ccccc4-c4ccccc43)CC2)cc1OC,–,–,–,–,–,–
CCOc1ccc(C(=O)Nc2ccccc2C(=O)O)cc1,–,?,26.7µM,?,–,?
Cn1c(CSCCOc2ccccc2)n[nH]c1=S,–,–,–,6.3µM,–,–
CCOC(=O)C1CCCN(CCc2ccccc2)C1 (stereo not drawn),–,–,–,25.1µM,–,?
N#CCCN(C(=O)CSc1nc2nc(-c3cccs3)cc(C(F)(F)F)c2c(=O)[nH]1)c1ccccc1,–,–,–,–,–,–
COc1ccc(Nc2c(-c3ccco3)nc3ccc(C)cn23)cc1,·,–,–,–,–,–
CCCCNC(=O)c1sc(=S)n(-c2ccccc2OC)c1N,–,–,26.7µM,–,?,–
Cc1nc(N2CCCC2)c2c(C(=O)N3CCN(c4cc(Cl)ccc4C)CC3)c(C)oc2n1,·,–,·,–,–,–
COc1cc(CN2CCN(Cc3ccccc3C(F)(F)F)CC2)cc(OC)c1OC,·,–,–,0.79µM,25µM,20µM
CN(/N=C/c1ccc2c(c1)OCO2)c1ccccc1,–,–,–,?,–,28µM
CCOc1cc2[nH]c(=O)n(CCCCC(=O)N3CCN(c4ccccc4OC)CC3)c(=O)c2cc1OCC,·,–,·,–,–,–
COC(=O)C1=CO[C@@H](O[C@@H]2OC(CO)[C@@H](O)[C@@H](O)[C@@H]2O)C2C1CC[C@]2(C)O (stereo partly drawn),·,–,–,–,–,·
Cc1ccc(O)c(NC(=O)c2ccco2)c1,–,–,–,–,–,–
COc1ccccc1NS(=O)(=O)c1cc(NC(=O)c2ccncc2)ccc1N1CCCC1,–,?,17µM,–,?,·
CCCCc1nn2c(=O)cc(COC(=O)c3cccs3)nc2s1,·,–,·,–,–,–
CSc1ccccc1OCc1cc(C(=O)N(C)CCn2nc(C)cc2C)no1,·,?,3.36µM,12.6µM,–,?
CCCCN(C(=O)CSCc1ccc(C)cc1)c1c(N)n(CCC)c(=O)[nH]c1=O,·,–,–,–,–,–
CO/N=C/c1ccc(Oc2ccc(C)cc2)c([N+](=O)[O-])c1,–,28µM,12µM,13µM,–,–
SMILES,L3MBTL1 inh,VDR inhibitor,PLK1 PBD inh,JMJD2A Tudor,HP1b chromo inh,BAZ2B block
O=C(Cn1cnc2sc3c(c2c1=O)CCCC3)NCC(=O)Nc1c(F)cccc1F,·,–,33.6µM,?,–,–
O=C(Nc1ccccc1F)Nc1cc(S(=O)(=O)N2CCOCC2)ccc1N1CCCC1,·,–,–,–,–,·
CC(C)(C)c1nnc2sc(SCC(=O)c3ccccc3)nn2c1=O,–,–,–,–,–,–
CC(/C=C1\SC(=S)N(CCC(=O)Nc2nc(C)cs2)C1=O)=C\c1ccccc1,·,–,–,40µM,–,?
COC(=O)C1=C(C)NC(=O)NC1c1ccc(N2CCC(c3ccccc3)=N2)cc1 (stereo not drawn),–,?,27µM,?,–,–
CCN(CC)CCOC(=O)c1ccc(N/C=C(/C#N)c2nc(-c3ccc(OC)cc3)cs2)cc1,·,–,–,56µM,?,?
O=C(CN1C(=O)/C(=C2/SC(=S)N(CCS(=O)(=O)O)C2=O)c2ccccc21)Nc1cccc(Br)c1,–,?,26.7µM,44.7µM,50.1µM,·

# Source: PubChem BioAssay
